Laboratory results published in PubChem BioAssay.
Active and inactive are the calls of the source.

Tests used:
[1] = system: PRMT1 (protein arginine N-methyltransferase 1); assay: small molecules binding arginine methyltransferase PRMT1 – biochemical, small-molecule microarray, 635 nm fluorescence, primary screen (AID 1088); conditions: higher = more signal;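 also: binding of Prmt1 protein to compounds spotted on small-molecule microarray slides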
[2] = growth effects on S. cerevisiae YJM789 – YJM789 clinical isolate, OD600, 24 h, basal, primary screen (AID 1089); conditions: higher = more signal, called active from +8 up or from −8 down;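 also: growth of clinical yeast isolate S. cerevisiae YJM 789 seeded 1000 cells per well; test concentration not given here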
[3] = S. pombe growth modifiers, basal conditions – strain 972, OD600, 24 h, no modulator, primary screen (AID 1090);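 also: basal condition with compound alone and no growth modifier present; test concentration not given here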; conditions: S. pombe 972 growth, higher = more signal, called active from +8 up or from −8 down
[4] = budding yeast growth modifiers under rapamycin – strain BY4716, OD600, 96 h, primary screen (AID 1091); also: test concentration not given here; conditions: S. cerevisiae BY4716 + rapamycin, higher = more signal, called active from +8 up or from −8 down
[5] = target: Torsin-1A-interacting protein 2 (Homo sapiens) (UniProt Q8NFQ8); assay: small molecules binding lysate-expressed LULL1 – cell lysate, human LULL1 lysate, 635/667 nm fluorescence, primary screen (AID 1092); conditions: small-molecule microarray, hLULL1 lysate binding, 635 nm fluorescence; higher = more signal;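 also: probe is lysate of COS7 cells overexpressing human LULL1; score merges per-feature 667 nm fluorescence with signal-to-noise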
[6] = optical density change of DRC41 E. coli – strain DRC41, OD650, 24 h, E. coli filamentation project, primary screen (AID 1093);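 also: MC1000 strain lacking acrAB efflux and sulA so SOS filamentation is blocked; test concentration not given here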; conditions: E. coli DRC41 growth, higher = more signal, called active from +8 up or from −8 down
[7] = probe aLefty2 binding to arrayed compounds – biochemical, biotinylated probe, 635/667 nm fluorescence, primary screen (AID 1094); conditions: small-molecule microarray, higher = more signal;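 also: score merges spot fluorescence near 667 nm with spot signal-to-noise ratio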
[8] = system: Noggin (protein binding on small-molecule microarray); assay: small molecules binding Noggin protein – biochemical, 635/667 nm fluorescence, primary screen (AID 1095); conditions: 635 nm fluorescence, higher = more signal;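 also: score merges 667 nm feature fluorescence with signal to noise over triplicate slides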
[9] = target: Neurogenic locus notch homolog protein 3 (Homo sapiens) (UniProt Q9UM47); assay: small molecules binding NOTCH3 protein – biochemical, 635/667 nm fluorescence, primary screen (AID 1096); conditions: small-molecule microarray, 635 nm fluorescence, higher = more signal
[10] = probe aEGFR binding to arrayed compounds – biochemical, biotinylated probe, 635/667 nm fluorescence, primary screen (AID 1097); conditions: small-molecule microarray, higher = more signal;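 also: probe is a biotinylated anti-EGFR antibody binding compounds printed on slides; score combines fluorescence near 667 nm and signal to noise of each spot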

Torsin-1A-interacting protein 2 (Homo sapiens), sequence (Q8NFQ8 whole entry, looked up): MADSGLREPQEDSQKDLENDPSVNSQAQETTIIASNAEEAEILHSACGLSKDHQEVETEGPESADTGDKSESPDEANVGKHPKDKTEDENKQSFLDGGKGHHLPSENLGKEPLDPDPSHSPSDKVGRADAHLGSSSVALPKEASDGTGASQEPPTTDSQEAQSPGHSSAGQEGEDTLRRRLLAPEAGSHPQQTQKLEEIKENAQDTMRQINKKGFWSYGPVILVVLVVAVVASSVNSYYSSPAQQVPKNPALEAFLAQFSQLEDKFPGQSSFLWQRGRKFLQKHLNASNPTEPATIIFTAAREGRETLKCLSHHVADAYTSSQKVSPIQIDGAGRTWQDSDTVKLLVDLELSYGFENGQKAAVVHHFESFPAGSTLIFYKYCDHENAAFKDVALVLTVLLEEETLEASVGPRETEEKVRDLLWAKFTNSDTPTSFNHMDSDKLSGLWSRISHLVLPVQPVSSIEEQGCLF
Neurogenic locus notch homolog protein 3 (Homo sapiens), sequence (Q9UM47 whole entry, looked up): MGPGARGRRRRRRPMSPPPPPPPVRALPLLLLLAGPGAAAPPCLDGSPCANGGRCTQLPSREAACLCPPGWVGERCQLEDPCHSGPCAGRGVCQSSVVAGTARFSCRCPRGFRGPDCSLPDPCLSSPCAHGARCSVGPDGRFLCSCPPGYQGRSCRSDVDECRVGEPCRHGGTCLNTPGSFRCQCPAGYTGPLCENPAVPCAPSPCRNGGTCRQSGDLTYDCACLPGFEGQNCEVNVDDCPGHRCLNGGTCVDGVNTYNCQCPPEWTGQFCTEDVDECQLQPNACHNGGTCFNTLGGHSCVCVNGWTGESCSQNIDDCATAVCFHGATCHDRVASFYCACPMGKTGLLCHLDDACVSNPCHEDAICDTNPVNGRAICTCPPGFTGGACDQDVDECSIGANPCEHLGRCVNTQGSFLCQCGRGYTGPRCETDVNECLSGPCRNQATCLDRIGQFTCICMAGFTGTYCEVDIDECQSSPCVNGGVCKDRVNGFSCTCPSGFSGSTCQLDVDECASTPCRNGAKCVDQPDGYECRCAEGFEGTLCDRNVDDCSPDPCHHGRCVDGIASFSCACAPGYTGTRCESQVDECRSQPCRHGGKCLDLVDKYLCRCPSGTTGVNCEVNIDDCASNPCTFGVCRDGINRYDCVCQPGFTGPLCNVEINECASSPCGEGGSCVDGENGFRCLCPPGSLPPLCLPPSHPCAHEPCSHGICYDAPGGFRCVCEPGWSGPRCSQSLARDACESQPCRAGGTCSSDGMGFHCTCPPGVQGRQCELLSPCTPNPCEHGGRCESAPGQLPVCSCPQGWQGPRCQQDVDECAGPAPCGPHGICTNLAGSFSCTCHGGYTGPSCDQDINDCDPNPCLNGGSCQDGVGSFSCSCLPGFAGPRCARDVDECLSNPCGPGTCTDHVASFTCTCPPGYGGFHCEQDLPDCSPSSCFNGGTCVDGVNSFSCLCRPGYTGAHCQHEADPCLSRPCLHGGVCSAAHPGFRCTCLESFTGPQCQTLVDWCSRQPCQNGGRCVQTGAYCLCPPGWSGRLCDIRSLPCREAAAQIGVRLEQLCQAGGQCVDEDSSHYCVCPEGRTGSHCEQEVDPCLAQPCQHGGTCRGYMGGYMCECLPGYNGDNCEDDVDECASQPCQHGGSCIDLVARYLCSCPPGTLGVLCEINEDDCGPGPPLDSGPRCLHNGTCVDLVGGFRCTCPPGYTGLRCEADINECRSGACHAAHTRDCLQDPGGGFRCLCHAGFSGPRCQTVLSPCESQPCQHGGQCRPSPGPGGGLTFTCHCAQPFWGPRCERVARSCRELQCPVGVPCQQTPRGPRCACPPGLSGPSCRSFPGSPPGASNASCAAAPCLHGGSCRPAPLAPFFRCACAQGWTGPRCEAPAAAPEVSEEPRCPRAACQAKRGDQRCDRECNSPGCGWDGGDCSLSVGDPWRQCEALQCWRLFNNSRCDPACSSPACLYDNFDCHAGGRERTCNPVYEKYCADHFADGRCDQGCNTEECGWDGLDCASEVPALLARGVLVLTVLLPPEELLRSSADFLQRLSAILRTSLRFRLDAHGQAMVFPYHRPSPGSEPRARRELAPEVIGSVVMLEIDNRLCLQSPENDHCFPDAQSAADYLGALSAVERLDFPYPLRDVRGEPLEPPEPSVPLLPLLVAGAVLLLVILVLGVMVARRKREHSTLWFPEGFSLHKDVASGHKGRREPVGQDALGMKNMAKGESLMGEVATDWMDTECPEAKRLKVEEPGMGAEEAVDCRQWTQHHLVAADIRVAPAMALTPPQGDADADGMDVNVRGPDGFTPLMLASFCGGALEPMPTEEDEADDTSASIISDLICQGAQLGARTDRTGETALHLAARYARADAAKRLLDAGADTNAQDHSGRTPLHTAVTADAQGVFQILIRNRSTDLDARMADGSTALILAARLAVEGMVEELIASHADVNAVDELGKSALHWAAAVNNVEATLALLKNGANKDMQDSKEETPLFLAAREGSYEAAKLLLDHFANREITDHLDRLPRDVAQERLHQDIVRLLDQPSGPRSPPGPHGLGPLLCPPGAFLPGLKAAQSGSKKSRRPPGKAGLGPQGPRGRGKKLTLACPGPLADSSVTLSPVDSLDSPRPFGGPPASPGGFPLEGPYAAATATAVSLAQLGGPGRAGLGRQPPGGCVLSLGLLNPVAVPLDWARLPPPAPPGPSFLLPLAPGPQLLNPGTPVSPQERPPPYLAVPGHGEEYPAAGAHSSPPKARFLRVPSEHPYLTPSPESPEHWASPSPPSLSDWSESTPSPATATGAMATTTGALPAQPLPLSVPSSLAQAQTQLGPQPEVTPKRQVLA

With `CCOC(=O)[C@H]1C/C=C/C[C@H](C(=O)OCC)C(=O)O[C@H]2[C@@H](OC)O[C@H](CO)[C@@H](OC(=O)Nc3ccc(OC)cc3)[C@@H]2OC1=O` the composite z-score [1] was 1.49, the z-score [2] was 1.04 (inactive) and the z-score [3] was -0.0368 (inactive). For the same molecule, the z-score [4] was 3.56 (inactive), the composite z-score [5] was 2.03 and the z-score [6] was 1.3 (inactive). The composite z-score [7] was 0.217, the composite z-score [8] was 0.713 and the composite z-score [9] was 1.09. The composite z-score [10] was -0.0737.

In the case of `COC(=O)C(CC#Cc1ccc2c(c1)[C@]1(C(=O)N2)[C@H](C(=O)O)[C@H]2C(=O)O[C@H](c3ccccc3)[C@H](c3ccccc3)N2[C@@H]1c1ccccc1OCCO)C(=O)OC`, the composite z-score [1] is reported as 1.54, the z-score [2] is reported as 1.93 (inactive) and the z-score [3] is reported as 0.324 (inactive). For the same molecule, the z-score [4] was -1.17 (inactive), the composite z-score [5] was 3.04 and the z-score [6] was -0.972 (inactive). It also gave a composite z-score [7] of 0.396, a composite z-score [8] of 1.27 and a composite z-score [9] of 1.15. The composite z-score [10] was 0.103.

For `Cc1ccc(S[C@]2(C(=O)NC3CC3)CC(=O)N(Cc3ccccc3Cl)[C@@H]2c2ccc(CO)cc2I)cc1`, the composite z-score [1] was 1.54, the z-score [2] was -0.362 (inactive) and the z-score [3] was -1.83 (inactive). The z-score [4] was 0.67 (inactive), the composite z-score [5] was 3.22 and the z-score [6] was 0.481 (inactive). It also gave a composite z-score [7] of 0.0448, a composite z-score [8] of 1.34 and a composite z-score [9] of 0.304. The composite z-score [10] was -0.0238.

For `COC(=O)[C@H](Cc1ccccc1)N1CC(/C=C/C2CC2)=C[C@@H]1[C@@H](O)Cc1ccccc1`, the composite z-score [1] was 1.46, the z-score [2] was 0.107 (inactive) and the z-score [3] was -3.04 (inactive). The z-score [4] was 0.423 (inactive), the composite z-score [5] was 1.66 and the z-score [6] was 0.559 (inactive). It also gave a composite z-score [7] of 0.0166, a composite z-score [8] of 0.685 and a composite z-score [9] of 0.9. For the same molecule, the composite z-score [10] was 0.009.

With `C=C(C(=O)CC[C@H](OC(=O)c1cccnc1)c1ccc(CO)o1)C(C)C` the composite z-score [1] was 1.51, the z-score [2] was -1.23 (inactive) and the z-score [3] was -0.796 (inactive). For the same molecule, the z-score [4] was -0.719 (inactive), the composite z-score [5] was 1.34 and the z-score [6] was -0.605 (inactive). It also gave a composite z-score [7] of 0.152, a composite z-score [8] of 1.02 and a composite z-score [9] of 0.623. The composite z-score [10] was 0.0504.

For `C=CCOC(=O)[C@@H]1[C@H]2C(=O)O[C@H](c3ccccc3)[C@H](c3ccccc3)N2[C@H](c2ccc(OCCOC(=O)[C@H]3C[C@H]4C(=O)N[C@@H](CCCC[N+](C)(C)C)C(=O)N4[C@H]3c3ccc(O)cc3)cc2)[C@@]12C(=O)Nc1ccc(I)cc12`, the composite z-score [1] was 1.53, the z-score [2] was 1.86 (inactive) and the z-score [3] was 1.49 (inactive). For the same molecule, the z-score [4] was 4.28 (inactive), the composite z-score [5] was 2.64 and the z-score [6] was -0.0021 (inactive). For the same molecule, the composite z-score [7] was -0.126, the composite z-score [8] was 1.94 and the composite z-score [9] was 1.05. The composite z-score [10] was -0.027.

With `O=C1NC(=O)C2C1C=CC(C(O)c1cc(C(F)(F)F)cc(C(F)(F)F)c1)N2Nc1ccc(Cl)cc1Cl` (stereo not given) the composite z-score [1] was 0.33, the z-score [2] was -1.44 (inactive) and the z-score [3] was -17 (active). For the same molecule, the z-score [4] was -0.256 (inactive), the composite z-score [5] was 2.24 and the z-score [6] was -2.34 (inactive). It also gave a composite z-score [7] of 0.0094, a composite z-score [8] of -0.93 and a composite z-score [9] of 0.398. The composite z-score [10] was 0.228.
